Rows were chosen to be rich in hits. Some 7.1% of all compounds tested hit in one or more screens of this group.
MARV entry inh = qHTS for Inhibitors of binding or entry into cells for Marburg Virus. Marburg virus pseudotype entry/binding inhibition, cell-based. Potency, µM (series often up to 49.2 µM), usual class: inhibitors. 18,000 compounds, 6.5% hits
Lassa entry = qHTS for Inhibitors of binding or entry into cells for Lassa Virus | 18,000 compounds, 4.1% hits | Lassa virus pseudotyped entry inhibition, cell-based qHTS | Potency, µM (series often up to 49.2 µM), hits mostly inhibitors
Numbers stand for hits; [ ] = dose if it differs, or a comment. Calls follow the shape of the full dose curve; tested in HEK293 cells.

What do the screens show for `C=CCOC(=O)C(C(C)=O)[C@@H](NC(=O)OC)c1ccco1` (stereo partly specified)?
MARV entry inh: inactive[8.59 µM]; Lassa entry: inactive[8.59 µM]

Results for CCO[C@H](c1cc(OC)cc([N+](=O)[O-])c1OC)[C@H](C)[C@@H](OC)[C@H](C)C=CCC(=O)OC ?
MARV entry inh: inactive[8.59 µM]; Lassa entry: inactive[8.59 µM]

What do the screens show for `C[C@H]1[C@@H](c2ccccc2)Oc2c(Cl)cccc2S(=O)(=O)N1Cc1ccc(F)cc1F`?
MARV entry inh: inconclusive; Lassa entry: inactive

Results for COC(=O)C(C(=O)OC)[C@@H]1O[C@@]23COC=C[C@]2(C)[C@@H]3c2ccccc21 ?
MARV entry inh: inconclusive; Lassa entry: inactive[8.59 µM]

How did COc1ccc([C@H]2O[C@@H](c3ccc(OC)c(OC)c3)[C@H](C)[C@@H]2C)cc1OC do in these assays?
MARV entry inh: inactive; Lassa entry: inactive

How did C[C@@H]1CC[C@H]2C(=O)N(CC3CCCCC3)C[C@H](O)CN2[C@@H]1c1ccc(Br)cc1 do in these assays?
MARV entry inh: inconclusive; Lassa entry: inactive[8.59 µM]

What do the screens show for `COc1ccc2c3c(c(=O)oc2c1)[C@H]1O[C@](c2ccsc2)(Cc2cc(C#N)ccc21)O3`?
MARV entry inh: inactive[8.59 µM]; Lassa entry: inactive[8.59 µM]

What do the screens show for `Oc1ccc(C2Oc3cc(O)cc(O)c3CC2O)cc1` (stereo unspecified)?
MARV entry inh: inactive; Lassa entry: inactive

How did O=C(O)c1ccccc1Nc1cccc(OCc2ccc3ccccc3n2)c1 do in these assays?
MARV entry inh: inconclusive; Lassa entry: 15.8µM

Results for CC[C@@]12C=C(C=Cc3ccccc3)[C@](CC)(C1)[C@H](c1ccccc1)CC2=O ?
MARV entry inh: inconclusive; Lassa entry: inactive[8.59 µM]

Results for Cc1cc(-c2ccnc(-n3ncc(C(=O)NCC4COCCO4)c3C)n2)c(C)s1 (stereo unspecified) ?
MARV entry inh: inconclusive; Lassa entry: inactive

Results for CCN1C(=O)[C@@H]2[C@H]3[C@H](O)[C@H](O)CC(=NO[C@@H]4O[C@H](COC(C)=O)[C@@H](OC(C)=O)[C@H](OC(C)=O)[C@@H]4OC(C)=O)[C@@H]3CC[C@H]2C1=O ?
MARV entry inh: inactive[8.59 µM]; Lassa entry: inactive[8.59 µM]

What do the screens show for `C=C1CC[C@H](O)CC1=C/C=C1\CCC[C@]2(C)[C@@H]([C@H](C)CC[C@@H](O)C(C)(C)O)CC[C@@H]12`?
MARV entry inh: inactive; Lassa entry: 16µM

How did NS(=O)(=O)c1ccc(-c2ccc3c(NC(=O)C4CC4)n[nH]c3c2)cc1 do in these assays?
MARV entry inh: inactive; Lassa entry: inactive

What do the screens show for `Cc1nc(-c2ccc(OCC(C)C)c(C#N)c2)sc1C(=O)O`?
MARV entry inh: inconclusive; Lassa entry: 7.94µM

What do the screens show for `CC(=O)[C@H]1CC[C@H]2[C@@H]3CC[C@@H]4C[C@H](O)CC[C@]4(C)[C@H]3CC[C@]12C`?
MARV entry inh: inactive; Lassa entry: inactive

What do the screens show for `COc1ccc(C2CC(=O)c3ccc(OC)cc3O2)cc1` (stereo unspecified)?
MARV entry inh: inactive; Lassa entry: inactive

What do the screens show for `COc1ccc(-n2c(CNC(=O)c3ccccc3C(F)(F)F)nnc2SC)cc1`?
MARV entry inh: inactive; Lassa entry: inconclusive

What do the screens show for `COC(=O)CC=C[C@@H](C)[C@H](OC)c1cc(F)ccc1Br`?
MARV entry inh: inactive[8.59 µM]; Lassa entry: inactive[8.59 µM]

Results for COC(=O)C1=C2C=C(C)CC(C)N2C(=O)NC1c1ccccc1 (stereo unspecified) ?
MARV entry inh: inactive[8.59 µM]; Lassa entry: inactive[8.59 µM]

How did CCC1CC2C=CCS[P@](=O)(O2)O1 (stereo partly specified) do in these assays?
MARV entry inh: inactive; Lassa entry: inactive

How did CC(=O)OC1C[C@@]2(C)C(c3ccoc3)C[C@H]3O[C@@]32[C@@]2(C)C(=O)C(O)=C3C(C)(C)C(=O)C=C[C@]3(C)C12 (stereo partly specified) do in these assays?
MARV entry inh: 2.5µM; Lassa entry: inconclusive

What do the screens show for `Cc1cnc(SCc2ccccn2)nc1C1CCCN(C(=O)c2ccc3c(c2)OCO3)C1` (stereo unspecified)?
MARV entry inh: inactive; Lassa entry: inactive

What do the screens show for `COCc1cc2cc3c(cc2c2c(C(=O)OC)c(C(=O)OC)c(C(=O)OC(C)(C)C)n12)OCO3`?
MARV entry inh: inactive[8.59 µM]

How did c1cnn2ncc(-c3ccnc(Nc4ccc5c(c4)OCCO5)n3)c2c1 do in these assays?
MARV entry inh: 2.8µM

How did COc1cccc2c1[C@H](C=Cc1ccccc1)[C@@H]([C@H](O)COC(C)=O)OC2 do in these assays?
MARV entry inh: inactive[8.59 µM]; Lassa entry: inactive[8.59 µM]

What do the screens show for `C[C@@H](C1=C(CCN(C)C)Cc2ccccc21)c1ccccn1`?
MARV entry inh: 18µM; Lassa entry: inconclusive

How did FC(F)(F)c1cccc(-c2nn3ncccc3c2-c2ccnc(Nc3ccc4c(c3)OCCO4)n2)c1 do in these assays?
MARV entry inh: 4µM

Results for Cc1ccc(-c2cc3c(NC(=O)C4CC4)ncnc3o2)cc1 ?
MARV entry inh: inactive; Lassa entry: inactive

What do the screens show for `COc1ccc2cc1Oc1ccc(cc1)C[C@H]1c3cc(c(OC)cc3CCN1C)Oc1c(OC)c(OC)cc3c1[C@H](C2)N(C)CC3`?
MARV entry inh: 3.55µM; Lassa entry: 12.6µM

Results for COc1cc2c(cc1Nc1nc(Nc3ccsc3C(N)=O)c3cc[nH]c3n1)N(C(=O)CN(C)C)CCC2 ?
MARV entry inh: 1.6µM

How did CCC(OC(C)=O)C(CC(C)NC)(c1ccccc1)c1ccccc1 (stereo unspecified) do in these assays?
MARV entry inh: 7.9µM; Lassa entry: 40µM

How did C=C(C#Cc1ccc(OC)cc1)CCN1C=C(C(=O)OCC)C(c2ccccc2)NC1=O (stereo unspecified) do in these assays?
MARV entry inh: inactive[8.59 µM]; Lassa entry: inactive[8.59 µM]

How did O=C(NCCCN1CCCCCC1)C(c1ccccc1)C1CCCCC1 (stereo unspecified) do in these assays?
MARV entry inh: 10µM; Lassa entry: inconclusive

Results for CC(=O)c1ccc(F)c(-c2cc(C)cc3c2OC(CNC(=O)Cc2ccc4c(c2)OCO4)C3)c1 (stereo unspecified) ?
MARV entry inh: inactive; Lassa entry: inactive

How did CCc1cc(C(=O)NCC2Cc3cc(C)cc(-c4cc(C(C)=O)ccc4F)c3O2)n(C)n1 (stereo unspecified) do in these assays?
MARV entry inh: inactive; Lassa entry: inactive

How did CCC1/C=C/C=CCC(C)C(O)[C@@](C)(O)C(=O)C(C)C(O)C(C)C(=O)C(C)C(O)C(C)C=CC(=O)O[C@H]2C(C)C(CC1)O[C@]1(CCC(C)C(CC(C)O)O1)C2C (stereo partly specified) do in these assays?
MARV entry inh: 0.0794µM; Lassa entry: inconclusive

What do the screens show for `COC1=CC(=O)C(C(=O)c2ccccc2)=CC1=O`?
MARV entry inh: inactive; Lassa entry: inactive

Results for O=C(NCCc1ccccn1)C1CC12CCN(C(=O)c1c(F)cccc1Cl)CC2 (stereo unspecified) ?
MARV entry inh: inactive; Lassa entry: inactive

How did CS(=O)(=O)c1ccc(-c2ccc3c(c2)CC(CNC(=O)C2(N4CCOCC4)CCCCC2)O3)cc1 (stereo unspecified) do in these assays?
MARV entry inh: inactive; Lassa entry: inactive

How did OCCCNc1nccc(-c2c(-c3ccc(F)cc3)nn3cc(C(F)(F)F)ccc23)n1 do in these assays?
MARV entry inh: inconclusive; Lassa entry: inactive

Results for CCN(CC)CCOc1ccc(Cc2ccccc2)cc1 ?
MARV entry inh: 10µM; Lassa entry: inactive

What do the screens show for `COc1c(C(N)=O)cc(-c2ccc(Cl)cc2)cc1-c1ccc(S(N)(=O)=O)cc1`?
MARV entry inh: inactive; Lassa entry: inconclusive

How did COc1cccc2c1C(=O)c1c(O)c3c(c(O)c1C2=O)C[C@](O)(C(C)=O)C[C@H]3O[C@@H]1C[C@H](N)[C@H](O)[C@H](C)O1 do in these assays?
MARV entry inh: inconclusive; Lassa entry: 1µM
